{
  "source": "PubChem BioAssay (EPA / NIEHS)",
  "note": "Results filed as inconclusive are left out. Calls of active or inactive are those of the source. Rule for the calls: active = hit-call score of the fitted dose curve at least 0.9, where 1 is the maximum; inconclusive = response in the unintended direction; inactive = score below 0.9.",
  "data": [
    {"assay": "ACEA_ER_80hr: ACEA Biosciences xCELLigence Real-Time Cell Analysis on Estrogen Receptor Agonism for Proliferation (AID 2282667)", "conditions": "T47D proliferation, impedance (xCELLigence), 80 h", "in_short": "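T47D human breast cells were seeded on electrode plates, monitored overnight, then exposed continuously to compounds in eight-point 1:4 dilutions from 100 uM (max 0.5% DMSO). Impedance-based growth was read at 80 h, fitted upward relative to DMSO.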", "values": [
      {"smiles": "OCc1ccco1", "outcome": "inactive"},
      {"smiles": "Oc1ccc(-c2ccccc2)cc1", "AC50": "10500 nM (active)"},
      {"smiles": "C1CCC(NC2CCCCC2)CC1", "outcome": "inactive"},
      {"smiles": "CCOP(=S)(OCC)Oc1ccc(S(C)=O)cc1", "note": "(stereo not drawn)", "outcome": "inactive"},
      {"smiles": "C(=NC1CCCCC1)=NC1CCCCC1", "outcome": "inactive"},
      {"smiles": "Cc1ccc(N)cc1Cl", "outcome": "inactive"},
      {"smiles": "O=C(c1ccccc1)C(Cl)Cl", "outcome": "inactive"},
      {"smiles": "O=P(O)(O)c1ccccc1", "outcome": "inactive"},
      {"smiles": "COP(=S)(OC)Oc1cc(Cl)c(Br)cc1Cl", "outcome": "inactive"},
      {"smiles": "CCC(=O)c1ccccc1", "outcome": "inactive"},
      {"smiles": "Nc1ncc([N+](=O)[O-])s1", "outcome": "inactive"},
      {"smiles": "CC(=[OH+])/C=C(/C)[O-].CC(=[OH+])/C=C(/C)[O-].CC(=[OH+])/C=C(/C)[O-].[Fe]", "outcome": "inactive"},
      {"smiles": "CCOC(=O)Nc1cccc(OC(=O)Nc2ccccc2)c1", "outcome": "inactive"},
      {"smiles": "COc1ccc(OC)c(C=O)c1", "outcome": "inactive"},
      {"smiles": "ClC1=C(Cl)[C@]2(Cl)[C@@H]3[C@@H](Cl)[C@@H](Cl)C[C@@H]3[C@@]1(Cl)C2(Cl)Cl", "outcome": "inactive"},
      {"smiles": "Cc1cc(Cl)ccc1O[C@H](C)C(=O)O", "outcome": "inactive"},
      {"smiles": "COP(=S)(OC)Oc1ccc(S(=O)(=O)N(C)C)cc1", "outcome": "inactive"},
      {"smiles": "CCCCCCCCCCCCCCCC[n+]1ccccc1", "AC50": "81 nM (active)"},
      {"smiles": "P.[In]", "AC50": "101 nM (active)"},
      {"smiles": "CC(Br)C(=O)O", "note": "(stereo not drawn)", "outcome": "inactive"},
      {"smiles": "CN(CCCC(=O)c1cccnc1)N=O", "outcome": "inactive"},
      {"smiles": "COc1cc2c(cc1OC)[C@@]13CCN4CC5=CCO[C@H]6CC(=O)N2[C@H]1[C@H]6[C@H]5C[C@H]43", "outcome": "inactive"},
      {"smiles": "O=P(O)(O)CN(CP(=O)(O)O)CP(=O)(O)O", "outcome": "inactive"},
      {"smiles": "CC(C)c1ccc(CO)cc1", "outcome": "inactive"},
      {"smiles": "COP(=S)(OC)Oc1cc(Cl)c(Cl)cc1Cl", "outcome": "inactive"},
      {"smiles": "COS(=O)(=O)c1ccc(C)cc1", "outcome": "inactive"},
      {"smiles": "COc1ccc(C=O)cc1OC", "AC50": "15700 nM (active)"},
      {"smiles": "COP(=O)(OC)OC", "outcome": "inactive"},
      {"smiles": "CCCCP(CCCC)CCCC", "outcome": "inactive"},
      {"smiles": "CCCCOCCOC(C)=O", "outcome": "inactive"},
      {"smiles": "NC(=O)CF", "outcome": "inactive"},
      {"smiles": "C[C@H]1CCCC(=O)CCC/C=C/c2cc(O)cc(O)c2C(=O)O1", "AC50": "3.78 nM (active)"},
      {"smiles": "C[C@]12CC[C@H](O)CC1=CC[C@@H]1[C@@H]2CC[C@]2(C)C(=O)CC[C@@H]12", "AC50": "983 nM (active)"}
    ]}
  ]
}
